# S-ASM inh = Inhibitors of Secretory Acid Sphingomyelinase (S-ASM): qHTS. Sphingomyelin phosphodiesterase (Homo sapiens), P17405. 340,000 compounds, 0.006% hits. Potency, µM (top dose mostly 57.5 µM), without a hit: at the top dose activity change, negative = inhibition, most hits filed as inhibitors. placental ASM, HMU-PC fluorogenic substrate, 60 min; note: potency is the fitted concentration of half-maximal effect
# Target sequence (P17405 47-631 limits assumed): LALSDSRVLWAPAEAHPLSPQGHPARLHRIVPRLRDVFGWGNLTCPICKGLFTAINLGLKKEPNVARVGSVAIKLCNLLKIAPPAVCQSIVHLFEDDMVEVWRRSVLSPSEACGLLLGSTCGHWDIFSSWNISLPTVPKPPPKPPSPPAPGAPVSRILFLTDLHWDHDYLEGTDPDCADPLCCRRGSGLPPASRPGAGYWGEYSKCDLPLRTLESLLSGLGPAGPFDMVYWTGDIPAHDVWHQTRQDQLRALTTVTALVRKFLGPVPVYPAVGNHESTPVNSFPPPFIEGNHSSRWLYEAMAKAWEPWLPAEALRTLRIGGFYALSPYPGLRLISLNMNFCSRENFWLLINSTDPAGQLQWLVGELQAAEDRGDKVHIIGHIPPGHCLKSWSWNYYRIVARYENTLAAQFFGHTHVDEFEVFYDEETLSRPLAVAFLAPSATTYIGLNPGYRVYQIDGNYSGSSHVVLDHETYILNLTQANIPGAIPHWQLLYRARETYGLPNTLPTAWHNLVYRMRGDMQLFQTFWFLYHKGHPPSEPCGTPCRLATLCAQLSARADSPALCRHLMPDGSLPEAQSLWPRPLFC
#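 Fluorescence read-out (Ex 386 nm, Em 447 nm) after stopping the reaction at pH 10. Enzyme: ASM from human placenta; substrate HMU-PC0, 9 uM final; 60 min, 37 °C. Compound preincubation 10 min, ambient temperature.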
# Giardia killer = Small Molecules that selectively kill Giardia lamblia: qHTS; Giardia lamblia trophozoite viability; activity change, % at 7.66 µM, hits read low; 340,000 compounds, 0.15% hits; in the data active = activity change below about -80%; inconclusive = between about -30% and that limit;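 note: parasites exposed to compound for two days anaerobically before the ATP read; % is set by controls: 0 for no effect and ±100 for the full control effect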
#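 Each well holds 100 Giardia trophozoites and compound. After two days (48 hrs) at 37 deg C in anaerobic conditions, ATP is quantified by luminescence.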
# SW480 rerep = A quantitative high throughput screen for small molecules that induce DNA re-replication in SW480 colon adenocarcinoma cells | SW480 DNA re-replication, Hoechst DNA content imaging, 48 h | Potency, µM (titrated, usually from 46.1 µM), for inactives: top-dose re-replication activation, usual class: activators | 340,000 compounds, 1.8% hits | AID 624297, 2012; note: potency is the fitted concentration of half-maximal effect; % of control where 0% means no effect; nearly all actives have a fitted effect of over 55% in size
#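 First, 250 cells per well were seeded. Next, compound or vehicle (23 nL) was pinned in, plates sat 48 hr at 37 C. Finally Hoechst was added for 40 min before fluorescence scanning.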
# MCF10A rereplic = A quantitative high throughput screen for small molecules that induce DNA re-replication in MCF 10a normal breast cells | MCF 10A DNA re-replication, Hoechst nuclear intensity, 48 h | Potency, µM (titrated, usually from 46.1 µM), for inactives: top-dose activity, positive = re-replication, actives largely listed as activators | 350,000 compounds, 2.9% hits; note: potency is the fitted concentration of half-maximal effect; % of control where 0% means no effect; nearly all actives have a fitted effect of over 50% in size
# KB-3-1 tox = qHTS assay for MDR1-selective chemotherapeutics: Primary screen using the parental adenocarcinoma cell KB-3-1. KB-3-1 viability, CellTiter-Glo ATP luminescence, 72 h. 400,000 compounds, 1.4% hits. Potency, µM (top dose mostly 46.1 µM), usual class: cytotoxic. AID 1347075, 2019; note: potency is the fitted concentration of half-maximal effect; % is set by controls: 0 for no effect and ±100 for the full control effect; nearly all actives have a fitted effect of over 60% in size
#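 Viability of parental KB-3-1 cells, measured by CellTiter-Glo luminescence, followed a 72 h incubation at 37 °C with pinned compounds in phenol-red-free DMEM containing 10% FBS.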
# KB-V1 cytotox = qHTS assay for MDR1-selective chemotherapeutics: Primary screen using the drug-selected MDR subline cells KB-V1; Potency, µM (doses to about 46.1 µM), actives largely listed as cytotoxic; KB-V1 MDR cells viability, CellTiter-Glo, 72 h; 400,000 compounds, 3.4% hits; note: potency is the fitted concentration of half-maximal effect; % is set by controls: 0 for no effect and ±100 for the full control effect; nearly all actives have a fitted effect of over 60% in size
#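 Compound-treated KB-V1 multidrug-resistant cells, 72 h, 37 degrees C; viability by CellTiter-Glo. Fitted qHTS curves give the values.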
# * hit, by the source's call; i = inactive; ? = inconclusive; / = no result shown. Rows were chosen to be rich in hits. Some 6.9% of all compounds tested hit in one or more screens of this group. Unless noted, calls come from the whole dose curve; as a rule, active = well fitted curve in the direction sought with a large enough effect; inconclusive = small, poorly fitted or top-dose-only effect, or another doubt; inactive = no such curve, though single readings can be large; an effect the other way counts as inactive or inconclusive.
SMILES,S-ASM inh,Giardia killer,SW480 rerep,MCF10A rereplic,KB-3-1 tox,KB-V1 cytotox
Cc1cccc(-c2nc(SCCCOc3ccccc3Cl)n3[nH]c(=O)cc3n2)c1,/,/,/,/,i,i
O=C1c2ccccc2C(=O)c2c(NCc3cccnc3)cccc21,1.4%,-14.4,1.5%,12.4%,i,8.2µM*
CS(=O)(=O)N(CC(=O)Nc1ccc(C(N)=O)cc1)C1CCCCC1,2.7%,-5.1,-3.8%,-1.5%,i,i
CCN(CC)c1ccc(/C=N/NC(=O)c2ccoc2C)c(O)c1,62.8%,4.1,13µM*,?,11.6µM*,?
C=CCn1c(SCc2csc(-c3ccc(Cl)cc3)n2)nnc1-c1ccccc1OC,-1.6%,-16.3,/,?,?,20.6µM*
Cc1cc2oc(C(=O)Nc3c(C)n(C)n(-c4ccccc4)c3=O)cc(=O)c2cc1C,/,/,/,/,i,i
N#Cc1ccccc1NC(=O)C(=O)NCC(c1cccnc1)N1CCc2ccccc21 (configuration not stated),/,/,/,/,i,i
CCCCOc1ccc(Nc2cc(Cl)ccc2C(=O)O)cn1,-8.6%,3.3,7.1%,16.4µM*,i,i
Cc1nn(Cc2cccc(C(=O)Nc3ccn(Cc4c(F)c(F)cc(F)c4F)n3)c2)c(C)c1[N+](=O)[O-],-6.4%,-1.9,10.9%,7.0%,?,?
CCc1noc(C)c1C(=O)OCC(=O)N1CCc2ccccc21,11.4%,-22.2,-0.6%,-0.3%,i,i
O=c1c(-c2nc3ccccc3s2)cccn1Cc1ccc(Cl)c(Cl)c1,i,-2.6,1.16µM*,?,i,i
CCc1ccc(/C=C2/Sc3ccccc3N(CC(=O)NCC3CCCO3)C2=O)cc1 (configuration not stated),-7.6%,5.2,?,?,i,i
COc1ccc(C(=O)N=C2CCC(C#N)=C3c4cc(OC)c(OC)cc4CCN23)cc1,-1.7%,-8.7,6.0%,?,?,11.6µM*
Cc1cccc(-n2nnc(-c3nc(-c4cccs4)no3)c2N)c1,/,/,/,/,i,i
Cc1ccc2nc(N3CCN(c4cccc(Cl)c4)CC3)c(-n3nc(C)cc3C)nc2c1,/,/,/,/,i,i
COCCOc1ccc(C(F)(F)F)cc1NC(=O)COC(=O)c1cc([N+](=O)[O-])ccc1N1CCOCC1,-18.5%,13.1,8.2%,13.7%,/,/
CC1CCc2nc3ccccc3c(C(=O)OCC(=O)N3CCc4ccccc43)c2C1 (configuration not stated),-13.8%,5.0,-2.2%,2.6%,?,2.06µM*
Cc1ccc([N+](=O)[O-])c(OCCn2cnc3ccccc32)c1,1.7%,-2.3,3.3%,0.0%,?,14.6µM*
Cc1ccc(NC(=O)C(=O)NCCN2CCN(Cc3ccc([N+](=O)[O-])cc3)CC2)cc1,-0.6%,-6.1,?,-6.4%,i,2.91µM*
O=C(c1ccccc1)[C@@H]1[C@@H](C(=O)c2ccc(F)cc2)[C@@]2(C(=O)Nc3ccccc32)[C@H]2c3ccccc3C=CN12,-0.1%,-0.6,6.4%,12.3%,?,?
Cc1ccc(C(=O)C2CCN(CC(=O)Nc3ccc(N(C)C)cc3)CC2)cc1,-0.7%,18.1,1.3%,18.0%,i,i
Cc1cc(C(=O)CSc2cccc[n+]2[O-])c(C)n1-c1ccc(OC(F)F)cc1,-1.3%,10.5,-5.3%,-6.3%,i,i
Cc1ccc(S(=O)(=O)c2nc(S(=O)(=O)c3ccccc3)sc2N2CCN(C)CC2)cc1,-2.2%,8.5,35.8%,23.1µM*,?,?
N#Cc1c(-c2ccccc2)[nH]c(=O)[nH]c1=O,0.3%,1.8,-102.6%,1.1%,i,i
COc1ccc(C(=O)N2CCCc3ccccc32)cc1OC,-0.2%,5.6,-9.1%,8.8%,i,i
SMILES,S-ASM inh,Giardia killer,SW480 rerep,MCF10A rereplic,KB-3-1 tox,KB-V1 cytotox
COc1ccc(NC(=O)CSc2nc3ccc(Nc4nc(N5CCOCC5)nc(N5CCOCC5)n4)cc3s2)cc1,-0.9%,-12.5,13.0%,2.06µM*,i,i
CC(C)(C)NC(=O)c1cnn(-c2ccccc2)c1C1CCN(C(=O)OC(C)(C)C)CC1,/,/,/,/,i,i
c1ccc(NC2=NCCCCS2)cc1,6.0%,-8.6,-0.9%,6.1%,i,i
Cc1c(C(=O)O)sc2nc(/C=C/c3cccc(F)c3)[nH]c(=O)c12,87.1%,-5.2,-2.1%,18.4µM*,i,i
COCCn1c(C)cc(C(=O)CSc2nc(C)nc3sc4c(c23)CCC4)c1C,0.2%,7.3,7.2%,?,?,2.59µM*
CCS(=O)(=O)c1ncc(Cl)c(C(=O)Nc2ccc(C)cc2)n1,-2.9%,-27.6,3.66µM*,5.8µM*,?,i
c1ccc(-n2nnnc2Sc2ncnc3sc4c(c23)CCCC4)cc1,-5.7%,-10.6,?,20.6µM*,i,i
O=C(N/N=C/c1ccc(-c2ccc([N+](=O)[O-])cc2)o1)[C@H]1C[C@@H]1c1ccccc1,16.2%,-5.8,8.2µM*,23.1µM*,i,i
CCOC(=O)c1ccc(-c2cccc(-c3cc(=O)oc4cc(OC)cc(OC)c34)c2)cc1,-5.6%,-22.0,?,?,i,i
N#CC1=C(N)Oc2cc(N)ccc2C1c1cccc(Br)c1 (configuration not stated),10.9%,-2.0,?,1.64µM*,8.2µM*,?
COc1ccc(-c2cc(C(F)(F)F)nc(SCCC(=O)Nc3ccc(OC)c(OC)c3)n2)cc1,/,/,/,/,i,i
COC(=O)/C=C1\OCc2cc(OC)c(OCc3ccccc3)cc21,/,/,/,/,i,i
COc1ccccc1S(=O)(=O)CC(O)COc1ccc(F)cc1Cl (configuration not stated),-0.7%,13.2,-0.5%,-3.8%,i,?
COc1ccc(C2c3c(n(C)c4ccccc34)C(=O)N2CC(=O)Nc2ccccc2Cl)cc1 (configuration not stated),/,/,/,/,i,i
Cc1cc(C)nc(NC(=NCCc2c[nH]c3ccccc23)NC(=O)Nc2ccc(Cl)cc2)n1,-12.9%,-17.3,18.6%,27.9%,i,8.2µM*
O=C1C2C3C=CC(C4CC34)C2C(=O)N1/N=C/c1ccc(-c2ccc(F)cc2[N+](=O)[O-])o1 (configuration not stated),-11.5%,-3.9,0.1%,20.9%,i,i
Cc1ccc2c(n1)sc1c(-c3ccc(Br)cc3)c(C#N)c(N)nc12,i,-0.5,2.31µM*,?,i,i
C#CCn1c(=NC(=O)c2ccc(S(=O)(=O)N3CCc4ccccc4C3)cc2)sc2cc(S(N)(=O)=O)ccc21,24.3%,11.9,?,4.11µM*,?,?
O=C(Nc1cccc(S(=O)(=O)C(F)F)c1)c1ccc(S(=O)(=O)N2CCCCC2)cc1,-6.4%,19.2,-7.2%,-2.0%,?,?
